From the supplement of paper PMC13380429

Assays:
[1] = system: Vero E6 infected with SARS-CoV-2; assay: morphology score (similarity to uninfected cells); higher = more like uninfected cells; conditions: 24 h
[2] = system: Vero E6 infected with SARS-CoV-2; assay: SARS-CoV-2 infection rate relative to infected DMSO; higher = more infection, active = 60 or less; conditions: 24 h

SMILES | morphology score [1] | SARS-CoV-2 infection rate [2]
C[C@@H](O)[C@H]1C(=O)N2C(C(=O)O)=C(SCCNC=N)C[C@H]12 [imipenem] (10 µM) | -0.161 | 114% (inactive)
CC[C@@H](CO)NC(=O)[C@@H]1C=C2c3cccc4[nH]cc(c34)C[C@H]2N(C)C1 [methylergometrine] (10 µM) | 0.112 | 96.5% (inactive)
Cc1ccc(N(CC2=NCCN2)c2cccc(O)c2)cc1 [phentolamine] (10 µM) | -0.00261 | 98% (inactive)
Nc1[nH]cnc2ncnc1-2 [adenine] (10 µM) | 0.0482 | 102% (inactive)
O=C(c1ccc(F)cc1)C1CCN(CCn2c(=S)[nH]c3ccccc3c2=O)CC1 [altanserin] (10 µM) | -0.0789 | 99% (inactive)
C[C@H](N)Cc1cccc(O)c1 [gepefrine] (10 µM) | -0.0218 | 106% (inactive)
O=C(O)c1ccc(S(=O)(=O)N(Cc2ccc(OC(F)(F)F)cc2)c2ncc(C(F)(F)F)cc2Cl)cc1 (10 µM) | 0.114 | 102% (inactive)
CCS(=O)(=O)Nc1ccc2c(c1)/C(=C(/Nc1ccc(CN3CCCCC3)cc1)c1ccccc1)C(=O)N2 [hesperadin] (10 µM) | -0.262 | 110% (inactive)
CC(=O)[C@H]1CC[C@H]2[C@@H]3CC=C4C[C@@H](OC(=O)CCC(=O)O)CC[C@]4(C)[C@H]3CC[C@]12C [pregnenolone-succinate] (10 µM) | -0.0431 | 104% (inactive)
COc1ccc(C(C)=O)c(O)c1 [paeonol] (10 µM) | 0.0505 | 100% (inactive)
COc1ccc(CNC(=O)c2sc3nc(C)cc(C)c3c2N)cc1 (10 µM) | -0.0124 | 104% (inactive)
CCCCCNC(=N)N/N=C/c1c[nH]c2ccc(OC)cc12 [tegaserod] (10 µM) | 0.0727 | 100% (inactive)
CC(=O)SC[C@@H](Cc1ccccc1)C(=O)NCC(=O)OCc1ccccc1 (racemic) [racecadotril] (10 µM) | 0.0461 | 110% (inactive)
O=C(O)Cc1ccc(CCNS(=O)(=O)c2ccc(Cl)cc2)cc1 [daltroban] (10 µM) | 0.136 | 97.5% (inactive)
COc1ccc(CCCO[C@@H](Cn2ccnc2)c2ccc(OC)cc2)cc1 (0.833333 µM) | 0.00702 | 107% (inactive)
CC(=O)N(C)c1cc(-c2ccnc3c(C(=O)c4cccs4)cnn23)ccc1F [lorediplon] (10 µM) | -0.126 | 112% (inactive)
CCC[C@@H]1CC2=CC(=O)CC[C@]2(C)[C@H]2CC[C@@]3(C)[C@@H](CC[C@@]3(O)CCC(=O)O)[C@H]12 (10 µM) | 0.105 | 104% (inactive)
CN(CCCN1c2ccccc2CCc2ccccc21)CC(=O)c1ccc(Cl)cc1 [lofepramine] (10 µM) | -0.0945 | 114% (inactive)
N#C/C(=C\c1ccc(O)c(O)c1)C(=O)OCCc1cccs1 (10 µM) | -0.0101 | 108% (inactive)
Oc1ccc2c3c1O[C@H]1[C@@H](O)CC[C@@]4(O)[C@@H](C2)N(CC2CCC2)CC[C@]314 [nalbuphine] (10 µM) | -0.0532 | 114% (inactive)
CCC1(c2ccccc2)C(=O)N(COC)C(=O)N(COC)C1=O [eterobarb] (10 µM) | -0.0955 | 106% (inactive)

SMILES | morphology score [1] | SARS-CoV-2 infection rate [2]
OC[C@H]1O[C@@H](c2ccc(Cl)c(Cc3ccc(O[C@H]4CCOC4)cc3)c2)[C@H](O)[C@@H](O)[C@@H]1O [empagliflozin] (10 µM) | -0.159 | 106% (inactive)
NC(=O)[C@@H](CC1CC1)[C@@H](CCC(F)(F)F)C(=O)N[C@H]1N=C(c2ccccc2)c2cccc(F)c2NC1=O (10 µM) | 0.179 | 102% (inactive)
Nc1sc2c(c1C(=O)c1ccc(Cl)cc1)CCCC2 (10 µM) | 0.0676 | 96.5% (inactive)
C[C@H]1[C@H](C)CC[C@]2(C(=O)O)CC[C@]3(C)C(=CC[C@@H]4[C@@]5(C)C[C@@H](O)[C@H](O)[C@@](C)(CO)[C@@H]5CC[C@]43C)[C@H]12 [asiatic-acid] (10 µM) | -0.135 | 108% (inactive)
Fc1ccc(C(c2ccc(F)cc2)N2CCN(C/C=C/c3ccccc3)CC2)cc1 [flunarizine] (10 µM) | 0.364 | 69.5% (inactive)
Cc1ncc([N+](=O)[O-])n1CCO [metronidazole] (10 µM) | -0.0912 | 118% (inactive)
CC(=O)Nc1nnc(S(N)(=O)=O)s1 [acetazolamide] (10 µM) | 0.0392 | 85.5% (inactive)
C[C@H](N)C(=O)N[C@@H](CCC(N)=O)C(=O)O [dipeptamin] (10 µM) | 0.00346 | 102% (inactive)
CC(C)(C)NC[C@H](O)c1ccc(O)cc1Cl [meluadrine] (10 µM) | 0.0145 | 94% (inactive)
CCOC(=O)[C@H](CCc1ccccc1)N[C@H]1CCc2ccccc2N(CC(=O)O)C1=O [benazepril] (10 µM) | 0.413 | 90.5% (inactive)
O=Cc1cn(Cc2ccc(Cl)cc2)c2ccccc12 [oncrasin-1] (10 µM) | 0.108 | 110% (inactive)
O=C(O)C1=CCCN(CCON=C(c2ccccc2)c2ccccc2)C1 (10 µM) | 0.0245 | 95% (inactive)
Cc1cc(CC(=O)O)n(C)c1C(=O)c1ccc(Cl)cc1 [zomepirac] (10 µM) | 0.117 | 104% (inactive)
COc1ccc(CNC(=O)/C=C/c2ccc3[nH]cc(CCN(C)C)c3c2)cc1 (10 µM) | 0.155 | 88.5% (inactive)
c1ccc(CCCN2CCN(CCOC(c3ccccc3)c3ccccc3)CC2)cc1 (10 µM) | 0.239 | 94% (inactive)
COc1ccc(C2CC(c3c(O)cc(C)oc3=O)=NCCS2)c(OC)c1 (centres undefined) (10 µM) | 0.0127 | 101% (inactive)
CCC1=C(C)CN(C(=O)NCCc2ccc(S(=O)(=O)NC(=O)N[C@H]3CC[C@H](C)CC3)cc2)C1=O [glimepiride] (10 µM) | 0.152 | 99% (inactive)
C=CCNc1ncnc2ccc(Br)cc12 (10 µM) | 0.19 | 101% (inactive)
O=C(/C=C/c1cccc(S(=O)(=O)Nc2ccccc2)c1)NO [belinostat] (10 µM) | 0.0182 | 97.5% (inactive)
CCC1=C[C@@H]2CN3CCc4c([nH]c5ccccc45)[C@@](C(=O)OC)(C2)[C@@H]13 [catharanthine] (10 µM) | 0.119 | 110% (inactive)
CC(=O)N[C@H]1[C@H]([C@H](O)[C@H](O)CO)OC(C(=O)O)=C[C@@H]1NC(=N)N [zanamivir] (10 µM) | 0.113 | 108% (inactive)

SMILES | morphology score [1] | SARS-CoV-2 infection rate [2]
CC(C)(C)NCC(O)COc1ccc(NC(=O)NC2CCCCC2)cc1 (centres undefined) [talinolol] (10 µM) | 0.0728 | 106% (inactive)
COc1ccc2c(c1)/C(=C/c1cnc[nH]1)C(=O)N2 (0.833333 µM) | -0.0607 | 109% (inactive)
Nc1nc(=O)c2c([nH]1)NCC(CNc1ccc(C(=O)N[C@@H](CCC(=O)O)C(=O)O)cc1)N2C=O (some centres undefined) [leucovorin] (10 µM) | -0.0198 | 89.8% (inactive)
Cc1cccc2c1CC[C@H](CN1CCC(c3c(Cl)cccc3Cl)CC1)C[C@@H]2O (0.833333 µM) | 0.134 | 98% (inactive)
O=C(O)c1ccc(S(=O)(=O)N(Cl)Cl)cc1 [halazone] (10 µM) | 0.13 | 95% (inactive)
Cc1nc(C)c(-c2ccc(C3CCC(CC(=O)O)CC3)cc2)nc1C(N)=O (centres undefined) (10 µM) | 0.134 | 89.5% (inactive)
CC(=O)Nc1ccc(CC(=O)O)cc1 [actarit] (10 µM) | 0.181 | 99.5% (inactive)
CC(C)N(CC[C@H](c1ccccc1)c1cc(CO)ccc1O)C(C)C [5-hydroxymethyl-tolterodine] (10 µM) | 0.191 | 94.5% (inactive)
O=C(Nc1ccccc1)Nc1ccc(-c2ccc(C(=O)[C@@H]3CCC[C@@H]3C(=O)O)cc2)cc1 (10 µM) | 0.202 | 102% (inactive)
CCCNC(=O)NS(=O)(=O)c1ccc(Cl)cc1 [chlorpropamide] (10 µM) | 0.266 | 79.5% (inactive)
Nn1cnc2cc3ccccc3cc2c1=O [centazolone] (10 µM) | -0.195 | 116% (inactive)
Cc1cc(NCCO)nc(-c2ccc(Br)cc2)n1 (10 µM) | 0.269 | 101% (inactive)
[N-]=[N+]=CC(=O)CC[C@H](N)C(=O)O [6-diazo-5-oxo-L-norleucine] (10 µM) | 0.196 | 93.5% (inactive)
CCCN(CCC)C1Cc2cc(OC)c(OC)cc2C1 (10 µM) | 0.231 | 109% (inactive)
CN1CC2c3ccccc3Oc3ccc(Cl)cc3C2C1 (centres undefined) [asenapine] (10 µM) | 0.67 | 41% (active)
CC(C)(C)[C@]1(O)CCN2C[C@H]3c4ccccc4CCc4cccc(c43)[C@@H]2C1 [butaclamol] (10 µM) | 0.273 | 101% (inactive)
N[C@@H](CC(=O)N1CCn2c(nnc2C(F)(F)F)C1)Cc1cc(F)c(F)cc1F [sitagliptin] (10 µM) | 0.0472 | 98% (inactive)
CC(C)(C)NC(=O)[C@@H]1CN(Cc2cccnc2)CCN1C[C@@H](O)C[C@@H](Cc1ccccc1)C(=O)N[C@H]1c2ccccc2C[C@H]1O [indinavir] (10 µM) | 0.0426 | 110% (inactive)
CC[C@H](NC(=O)c1c(O)c(-c2ccccc2)nc2ccccc12)c1ccccc1 [talnetant] (10 µM) | -0.0287 | 117% (inactive)
S=C(NCc1ccc2c(c1)OCO2)N1CCN(c2ncnc3c2oc2ccccc23)CC1 [amuvatinib] (0.833333 µM) | 0.0595 | 92.5% (inactive)
